Data published in PubChem BioAssay (NCATS).
Results filed as inconclusive are left out. The source made the active and inactive calls. Calls follow the shape of the dose curve; as a rule, active = well fitted activation curve with a large enough effect; inconclusive = small, poorly fitted or top-dose-only effect; inactive = no such curve, though single readings can be large or run the other way.

target: Cellular tumor antigen p53 (Homo sapiens) (UniProt P04637); assay: Primary qHTS for small molecule compounds that upregulate eGFP-tagged delta133p53alpha (in N-terminal) cells. (AID 2060322); conditions: NCI-H358 eGFP-delta133p53alpha fluorescence, 24 h; activation: active compounds read high; also: nearly all actives have a fitted effect of over 75% in size;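 as to activation: cells pre-induced with doxycycline then dosed without doxycycline; series mostly up to about 56 µM; 0% = DMSO vehicle and 100% = reference activator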
Summary of the method: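 NCI-H358 cells pre-induced 24 h with 10 ng/ml doxycycline for eGFP-delta133p53alpha, plated dox-free and exposed 24 h at 37C to titrated compounds. Fixed, Hoechst-stained; gated GFP peak intensity by laser scanning cytometry, normalized to DMSO (0%) and 57.5 uM 5-azacytidine (100%).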
Potency is read from the fitted curve at half-maximal effect.

Sequence of Cellular tumor antigen p53 (Homo sapiens) (P04637 whole entry, looked up): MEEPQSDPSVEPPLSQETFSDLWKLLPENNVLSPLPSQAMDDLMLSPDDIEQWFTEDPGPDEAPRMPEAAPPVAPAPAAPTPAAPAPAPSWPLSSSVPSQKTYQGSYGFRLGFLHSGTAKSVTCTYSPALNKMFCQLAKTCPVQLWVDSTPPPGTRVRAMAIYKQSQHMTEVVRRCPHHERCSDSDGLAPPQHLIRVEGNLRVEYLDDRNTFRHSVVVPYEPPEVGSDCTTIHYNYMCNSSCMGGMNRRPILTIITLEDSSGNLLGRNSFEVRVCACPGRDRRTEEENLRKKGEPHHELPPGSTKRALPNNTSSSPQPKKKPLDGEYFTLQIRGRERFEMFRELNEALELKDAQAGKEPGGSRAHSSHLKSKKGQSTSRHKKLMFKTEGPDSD

Row | SMILES | activation | Potency
1 | COc1ccc2c(c1)CCCC2=O | 18.6% (inactive) | –
2 | CN(C)CCN1C(=O)c2ccccc2N(C)c2ccccc21 | 7.34% (inactive) | –
3 | CN=C(N)NC(=O)Nc1c(C)cccc1C | 5.86% (inactive) | –
4 | CCn1cc(C(=O)O)c(=O)c2cnc(N3CCNCC3)nc21 | 0.837% (inactive) | –
5 | Cc1cccc(C)c1NC(=O)c1ccccc1C(=O)O | 28.5% (inactive) | –
6 | O=C1c2cccc(O)c2C(=O)c2c(O)cccc21 | -22.6% (inactive) | –
7 | O=c1cc(CO)occ1O | -9.6% (inactive) | –
8 | Cc1ccc2ccc(Cl)cc2n1 | -5.08% (inactive) | –
9 | OC[C@@H](O)[C@@H](O[C@@H]1O[C@H](CO)[C@H](O)[C@H](O)[C@H]1O)[C@H](O)[C@@H](O)CO | -8.37% (inactive) | –
10 | O=C(C=Cc1cccc(S(=O)(=O)Nc2ccccc2)c1)NO | 49% (inactive) | –
11 | CC(=O)N[C@H]1[C@H]([C@H](O)[C@H](O)CO)OC(C(=O)O)=C[C@@H]1N=C(N)N | 5.02% (inactive) | –
12 | O=S(=O)(O)c1ccc2nc(-c3ccccc3)[nH]c2c1 | 23.2% (inactive) | –
13 | CCCCCCCCCCCCCC[N+](C)(C)Cc1ccccc1 | 27.6% (inactive) | –
14 | O=C1NC(c2ccccc2)(c2ccccc2)C(=O)N1COP(=O)(O)O | -11.9% (inactive) | –
15 | O=C(CN1C(=O)C2(CCCC2)NCC1c1cc(F)cc(F)c1)Nc1ccc2c(c1)CC1(C2)C(=O)Nc2ncccc21 (stereo not given) | 0.477% (inactive) | –
16 | CC(C)N=C(N)/N=C(\N)Nc1ccc(Cl)cc1 | 0.837% (inactive) | –
17 | NS(=O)(=O)c1cc2c(cc1C(F)(F)F)NCNS2(=O)=O | 6.21% (inactive) | –
18 | CCCCCCCCCCCCCCCC(=O)O | -13.4% (inactive) | –
19 | Cc1ncc(CO)c(C=O)c1O | -3.35% (inactive) | –
20 | O=C(O)c1ccnc2cc(C(OCCCN3CCCCC3)c3ccccc3Cl)[nH]c12 (stereo not given) | 1.12% (inactive) | –

Row | SMILES | activation | Potency
21 | CN[C@@H]1[C@@H](O)[C@@H](O[C@@H]2[C@@H](O)[C@H](O[C@H]3O[C@H](CN)[C@@H](O)[C@H](O)[C@@H]3O)[C@@H](N)C[C@@H]2NC(=O)[C@@H](O)CN)OC[C@]1(C)O | -2.48% (inactive) | –
22 | CCNC(=O)Nc1ccc(-c2nc3c(c(N4CCOC[C@H]4C)n2)CCN(C2COC2)C3)cc1 | 5.73% (inactive) | –
23 | O=C(c1ccc(F)cc1)C1CCN(CCn2c(=S)[nH]c3ccccc3c2=O)CC1 | -8.47% (inactive) | –
24 | CC(C)=CCC/C(C)=C/CC/C(C)=C/CCC(=O)OC/C=C(\C)CCC=C(C)C | 0.565% (inactive) | –
25 | COc1cc2nc(-c3cc(F)ccc3O)nc(N[C@@H]3CNC[C@@H]3C(C)(C)O)c2cc1OC | – | 34.3 µM (active)
26 | CCC(CC)(CC(=O)Nc1cccc(/C=C/c2nc(C3CCC3)cs2)c1)C(=O)O | 24.3% (inactive) | –
27 | CC(=O)Nc1cccc(O)c1 | -4.18% (inactive) | –
28 | N#C/C(=C1/SC[C@@H](c2ccc(Cl)cc2Cl)S1)n1ccnc1 | -25.9% (inactive) | –
29 | Cc1c(-c2ccccc2)oc2c(C(=O)OCCN3CCCCC3)cccc2c1=O | -16.7% (inactive) | –
30 | NC(=O)NC1N=C([O][Al])NC1=O (stereo not given) | 8.47% (inactive) | –
31 | CC(C)c1onc(-c2c(Cl)cccc2Cl)c1COc1ccc(C=Cc2cccc(C(=O)O)c2)c(Cl)c1 | -0.915% (inactive) | –
32 | COc1ccc2nc(NC(=O)Nc3ccccc3)sc2c1 | -19.8% (inactive) | –
33 | CC(C)OP(=O)(CP(=O)(OC(C)C)OC(C)C)OC(C)C | -4.18% (inactive) | –
34 | COC(=O)c1cc(Cl)c(NC(C)=O)cc1OC | 11.9% (inactive) | –
35 | CC1(COc2ccc(CC3SC(=O)NC3=O)cc2)CCCCC1 (stereo not given) | -3.95% (inactive) | –
36 | CC(=O)c1cc2ccccc2s1 | 6.21% (inactive) | –
37 | CN(C)c1cc(NC(=O)CNC(C)(C)C)c(O)c2c1C[C@@H]1C[C@H]3[C@H](N(C)C)C(=O)C(C(N)=O)=C(O)[C@@]3(O)C(=O)C1=C2O | -7.92% (inactive) | –
38 | Cc1ncc(CSSCc2cnc(C)c(O)c2CO)c(CO)c1O | -22% (inactive) | –
39 | CC(C)(C)C(=O)OCOC(=O)C1N2C(=O)CC2S(=O)(=O)C1(C)C (stereo not given) | 3.95% (inactive) | –
40 | CC(C)(C)NC(=O)[C@H]1CN(Cc2cccnc2)CCN1C[C@@H](O)C[C@@H](Cc1ccccc1)C(=O)N[C@H]1c2ccccc2C[C@H]1O | 18.3% (inactive) | –
